# Compound activity as filed in PubChem.
# The list is not random: actives were taken first. Their share in the collection is about 0.43%.
# Tb PFK inh-1 = T. brucei PFK enzyme inhibition. O15648. T. brucei PFK, ADP-Glo luminescence. Potency, µM (top dose mostly 57.5 µM), for inactives: top-dose activity, negative = inhibition, hits mostly inhibitors. actives 0.17% (n = 330,000). AID 485367;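 also: potency is read from the fitted curve at half-maximal effect; 0% = uninhibited 1x PFK enzyme wells and -100% = no-enzyme wells; nearly all actives have a fitted effect of over 60% in size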
#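 Compounds were pin-transferred as a titration series up to 57 uM into substrate buffer (0.5 mM F6P, 0.1 mM ATP, pH 8.0), then 1.25 nM PFK was added and reactions ran 45 min before ADP-Glo detection.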
# Menin MLL FP TR = inhibitors of human menin-MLL interaction, mutant MLL peptide; Potency, µM (doses to about 61.6 µM), without a hit: at the top dose FP activity change, negative = inhibition, actives largely listed as inhibitors; actives 0.23% (n = 270,000); Menin + Texas Red MLL mutant peptide, fluorescence polarization; active = well fitted inhibition curve with a large enough effect in the polarisation, with a control signal flat, not every such curve was filed as active; inconclusive = small, poorly fitted or top-dose-only effect, or effect the other way, or a change in a side signal; inactive = no such curve, though single readings can be large or run the other way; the % refers to the polarisation; also: potency is read from the fitted curve at half-maximal effect; % of control where 0% means no effect
# RGS12 GoLoco inh = blocks human Gai1 binding to RGS12 GoLoco peptide, red readout | Gai1:RGS12 GoLoco peptide FP, rhodamine, 10 min | Potency, µM (titrated, usually from 61.6 µM), for inactives: at the top dose activity, negative = inhibition, most hits filed as inhibitors | actives 0.44% (n = 230,000); active = well fitted inhibition curve with a large enough effect, not every such curve was filed as active; inactive = no such curve, though single readings can be large or run the other way; also: potency is read from the fitted curve at half-maximal effect; % is scaled to controls: 0 for no effect and ±100 for the full control effect; nearly all actives have a fitted effect of over 30% in size
# Target sequence (P63096 whole entry, looked up): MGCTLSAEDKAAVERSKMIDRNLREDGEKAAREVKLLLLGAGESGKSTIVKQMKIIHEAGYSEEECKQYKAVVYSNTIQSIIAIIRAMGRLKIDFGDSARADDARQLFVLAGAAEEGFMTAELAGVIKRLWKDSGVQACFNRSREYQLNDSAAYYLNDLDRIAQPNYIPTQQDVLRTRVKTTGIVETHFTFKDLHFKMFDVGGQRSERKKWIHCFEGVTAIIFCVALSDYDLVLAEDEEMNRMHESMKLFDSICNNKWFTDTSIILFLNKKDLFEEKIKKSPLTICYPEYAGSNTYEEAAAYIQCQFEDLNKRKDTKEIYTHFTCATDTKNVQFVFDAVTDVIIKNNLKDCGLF
# Menin-MLL FL inh = inhibitors of human menin-MLL interaction, wild-type MLL peptide | Fluorescence polarization, fluorescein-MLL peptide displacement from menin | FP activity change, % at 61.4 µM | 290,000 tested, under 10 active; active = well fitted curve in the direction sought with a large enough effect in the polarisation, not every such curve was filed as active; inconclusive = small, poorly fitted or top-dose-only effect, or effect the other way, or a change in a side signal; inactive = no such curve, though single readings can be large or run the other way; the % refers to the polarisation; also: % of control where 0% means no effect
# MLL CXXC-DNA inh = inhibitors of human MLL CXXC domain-DNA interaction; Potency, µM (doses to about 115 µM), inactives show top-dose activity change, negative = inhibition, most hits filed as inhibitors; AID 2662; MLL-CXXC / FITC-HOXA9 DNA fluorescence polarization; actives 0.037% (n = 290,000); active = well fitted inhibition curve with a large enough effect in the polarisation, with a control signal flat, not every such curve was filed as active; inconclusive = small, poorly fitted or top-dose-only effect, or effect the other way, or a change in a side signal; inactive = no such curve, though single readings can be large or run the other way; the % refers to the polarisation; also: potency is read from the fitted curve at half-maximal effect
#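 Fluorescence polarization: 7 uM MLL-CXXC (stock) preincubated 5 min with compounds, then 50 nM fluorescein-HOX-A9 DNA (stock) added; 30 min ambient. Buffer 50 mM Tris-HCl pH 7.5, 50 mM NaCl, 1 mM DTT, 0.05% BSA.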
# TbPFK ATP = Tb phosphofructokinase inhibition, orthogonal luminescence | shares compounds with Tb PFK inh-1 | Tb PFK enzyme, ATP depletion, Kinase-Glo Plus luminescence | Potency, µM (top dose mostly 57.5 µM), for the others: top-dose inhibition | actives 47% (n = 1,100) | AID 504636; calls by dose curve; also: potency is read from the fitted curve at half-maximal effect; nearly all actives have a fitted effect of over 60% in size
# Tb PFK inh-2 = T. brucei PFK enzyme inhibition, hit validation; shares compounds with Tb PFK inh-1; purified T. brucei PFK, ADP-Glo luminescence, 45 min; Potency, µM (series often up to 57.5 µM), inactives show top-dose activity change, negative = inhibition, most hits filed as inhibitors; actives 41% (n = 1,100);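 also: potency is read from the fitted curve at half-maximal effect; plate controls were full PFK enzyme control for no effect and no enzyme control for full effect; nearly all actives have a fitted effect of over 60% in size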
# * hit, by the source's call; i = inactive; ? = inconclusive; . = not tested or not shown; [ ] = remark or other dose. Unless noted, calls follow the shape of the dose curve; as a rule, active = well fitted inhibition curve with a large enough effect; inconclusive = small, poorly fitted or top-dose-only effect, or effect the other way; inactive = flat fitted curve, though single readings scatter.
SMILES,Tb PFK inh-1,Menin MLL FP TR,RGS12 GoLoco inh,Menin-MLL FL inh,MLL CXXC-DNA inh,TbPFK ATP,Tb PFK inh-2
CCOC(=O)N(CC)OC(=O)Nc1ccc(Cl)cc1,-10.2%,12.3%,0.6%,2.2,34.6%,.,.
CN(C)c1ccc(/C=N/NC(=O)c2ccnn2C)cc1,?,-22.0%,20.5%,-3.6,-3.0%,-15.0%,-11.8%
COc1ccc(NC(=S)NCCc2ccccc2)c(C)c1,-2.2%,1.5%,.,-6.5,-4.6%,.,.
Cc1ccc(C)n1NC(=O)c1cccc(Cl)c1,-2.8%,-7.7%,0.4%,4.2,-0.2%,.,.
COc1ccc(-c2nnc3n2N=C(c2ccccc2OC)CS3)cc1OC,.,-16.7%,.,2.6,.,.,.
NS(=O)(=O)c1ccc(N/N=C/c2ccc(O)c(O)c2O)c([N+](=O)[O-])c1,?,.,-10.7%,2.2,?,?,?
O=C1Nc2ccccc2N(O)N1c1ccc(Cl)c(Cl)c1,10.7µM*,7.5%,4.5%,2.4,14.5%,?,-15.3%
O=C(NNc1ccc([N+](=O)[O-])cc1)Nc1ccccc1,?,4.7%,.,-2.3,-6.3%,19µM*,?
CCn1nnc2cc(C(=O)NCC(c3ccccc3OC)N(C)C)ccc21 (configuration not stated),3.1%,-2.3%,.,10.3,43.2%,.,.
Cc1ccc(C)c(NC(=O)CN(C)C(=O)c2cccc(N3C(=O)CCC3=O)c2)c1,0.0%,.,.,.,.,.,.
NNC(=O)CNc1cccc(Cl)c1,12µM*,2.7%,2.7%,-2.2,-0.7%,23.9µM*,26.9µM*
O=C(Cc1ccc(F)cc1)N/N=C/c1ccc(-c2ccc(Cl)c(C(=O)O)c2)o1,?,-3.8%,-0.1%,-3.6,1.3%,?,?
NCCc1c[nH]c2ccc(F)cc12,?,-17.3%,14.8%,-2.4,?,?,?
CNc1cccc2c1C(=O)c1ccccc1C2=O,2.9%,-21.8%,64.2%,-26.5,-25.3%,.,.
Cc1cc(C)c(NC(=S)NCC2CCN(C(C)c3ccccc3)C2)c(C)c1 (configuration not stated),?,-20.8%,-4.3%,-1.5,-4.7%,7.57µM*,15.1µM*
COc1ccc(OCCn2c(N)nc3ccccc32)cc1,-3.6%,-12.1%,.,2.4,-3.4%,.,.
COc1ccc(N2C(=O)C(CC(N)=O)N(NC(=O)c3cccc(OC)c3)C2=S)cc1 (configuration not stated),-18.8%,-0.2%,8.8%,-0.8,10.7%,.,.
CCCCNC(=O)CCCCn1c(=S)[nH]c2c([nH]c3ccc(OC)cc32)c1=O,1.1%,0.1%,3.3%,-3.1,6.0%,.,.
COC(=O)c1cc(=O)[nH]c(=O)[nH]1,.,.,11.0%[14.2 µM],.,.,.,.
COc1cc(/C=C/c2sc3ccccc3[n+]2CCCS(=O)(=O)[O-])ccc1O,12µM*,?,-30.8%,?,?,-25.1%,?
O=C1Nc2cc(Cl)c(Cl)cc2N(O)N1c1ccc(Cl)c(Cl)c1,13.5µM*,42.6%,-1.0%,3.0,-3.1%,10.6%,-14.5%
COc1ccc(/C=C/C(=O)Nc2ccccc2C(=O)N2CCCC2)cc1,3.3%,-10.8%,1.1%,4.0,-19.3%,.,.
Cc1cc[n+](-c2[nH]c(=O)sc2/C=N/N=C(\[O-])c2ccncc2)cc1,19µM*,.,.,.,-1.1%,?,-20.7%
COc1ccc(S(=O)(=O)NNC(=O)c2cc3cc4ccccc4nc3s2)cc1,?,?,7.2%,-0.8,-6.6%,-35.1%,?
CC(=O)c1ccc(NC(=O)C(C)Sc2nnc3ccccn23)cc1 (configuration not stated),-6.1%,.,.,.,.,.,.
SMILES,Tb PFK inh-1,Menin MLL FP TR,RGS12 GoLoco inh,Menin-MLL FL inh,MLL CXXC-DNA inh,TbPFK ATP,Tb PFK inh-2
COc1ccc(S(=O)(=O)Nc2c(NC3CCCCC3)c3ccccc3oc2=O)cc1,-12.1%,.,.,.,18.6%,.,.
CCN(CC)S(=O)(=O)c1cc([N+](=O)[O-])ccc1NNC(=O)Nc1ccc(Cl)c(Cl)c1,?,?,-7.4%,4.5,-11.2%,14.7%,-5.8%
C=CCC(C)(O)c1cccc(Br)c1 (configuration not stated),.,0.0%,-1.9%,-1.5,.,.,.
COc1ccc(C2=CC(=O)C[C@H](c3ccc(OC)cc3)C2)cc1,25.4%,.,.,.,.,.,.
CC[C@@H](C)[C@@H](C(=O)N1CCNCC1)n1cc(CCC(=O)O)nn1,-0.6%,10.2%,-1.1%,-5.8,7.7%,.,.
Cc1ccc(S(=O)(=O)Nc2ccccc2-c2ccccc2NS(=O)(=O)c2ccc(C)cc2)cc1,-0.6%,12.2%,-13.2%,1.5,-0.8%,.,.
C=CCNc1oc(-c2cccc(Cl)c2)nc1C#N,26.9µM*,.,.,.,.,16.9µM*,30.1µM*
CCOC(=O)C1Oc2ccccc2C(c2ccccc2)=C1C(C)=O (configuration not stated),.,-5.8%[94.6 µM],7.4%[88.7 µM],0.1[94.6 µM],.,.,.
CN(c1ccccc1)S(=O)(=O)c1ccc2c(c1)oc(=O)n2C,-4.0%,-1.2%,.,0.7,10.5%,.,.
Cn1c(=O)c2[nH]cnc2n(C)c1=O.[CH2-][C@H](Cc1cccc2cc(C(=O)O)c(=O)oc12)OC.[Hg].[OH-],.,.,-1.7%[14.2 µM],.,.,.,.
Cc1cc(C)c(OCC(=O)Nc2cc(C(=O)O)cc(C(=O)O)c2)cc1C,21.3µM*,2.0%,0.5%,-1.2,-9.7%,8.49µM*,19µM*
COc1ccccc1NS(=O)(=O)c1cc(NC(=O)c2sccc2C)ccc1N1CCCC1,?,?,21.5%,2.2,1.1%,12µM*,23.9µM*
Cc1ccc(S(=O)(=O)CNC(=S)c2cccc(Cl)c2)cc1,?,0.6%,-6.9%,4.5,1.5%,?,30.1µM*
CCCCc1nc2c(c3c1C[C@H](C)OC3)CN(C(=O)NCCc1c[nH]c3ccccc13)CC2,.,4.7%[11.7 µM],7.3%[14.2 µM],-0.4[11.7 µM],.,.,.
NS(=O)(=O)c1ccc(N/N=C/c2ccc(O)cc2O)c([N+](=O)[O-])c1,-0.9%,.,9.3%,-0.5,1.7%,.,.
CCn1c(N)c(C(=O)NC)sc1=S,?,-3.3%,-13.6%,2.7,3.3%,9.53µM*,19µM*
Cc1ccc(N2C(=O)C(Cl)=C(N3CCCCCC3)C2=O)cc1,-4.7%,10.4%,.,-1.9,-13.3%,.,.
O=C(Nc1cccc(S(=O)(=O)Nc2ccccc2F)c1)c1ccc2ccccc2n1,-28.8%,?,-29.2%,7.1,-20.1%,.,.
NC(=O)c1ccc(NC(=O)COC(=O)CCN2C(=O)c3ccccc3C2=O)cc1,3.9%,.,.,.,.,.,.
CSCC[C@H](NC(=O)CN)C(=O)N[C@@H](CC(=O)O)C(=O)N[C@@H](CO)C(=O)N[C@@H](CC(C)C)C(=O)N[C@@H](C)C(=O)N[C@@H](Cc1ccccc1)C(=O)N[C@@H](CO)C(=O)NCC(=O)NCC(=O)N[C@@H](CC(C)C)C(N)=O,.,0.0%,.,3.7,.,.,.
C=CCNc1oc(-c2ccc(-c3ccccc3)cc2)nc1C#N,-3.3%,.,.,.,.,.,.
NC(=O)CCN1CCN(C(=O)c2ccc3nc(Cc4cccc(Cl)c4)oc3c2)CC1,?,4.0%,.,0.7,-4.4%,12µM*,26.9µM*
